Screens (PubChem BioAssay)
NTR1 agonist: agonists of human NTR1, primary screen, imaging, U2OS cells, beta-arrestin-GFP, high content; NTR1-U2OS beta-arrestin-GFP spot imaging, agonist mode; activation, % at 20 µM; AID 493036, 2011; Neurotensin receptor type 1 (Homo sapiens), P30989; hit rate 0.17% among 330,000;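 active = activation at or above 40% of the spot to cytoplasm intensity ratio, with at least 20 cells analyzed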
TMEM16A inh: TMEM16A chloride channel inhibitors, primary screen, cell-based, HTS; hit rate 1.2% among 310,000; AID 588511, 2011; Anoctamin-1 (Mus musculus), Q8BHY3; HEK293 TMEM16A/YFP iodide influx fluorescence, ionomycin; normalized B-score (activity score, 25-100; higher = stronger inhibition) at 10 µM;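 active = ratio plate-corrected score three or more library SD toward inhibition, starting fluorescence score within five deviations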;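 also: score derived from kinetic fluorescence span divided by baseline fluorescence per well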
MEKK2 mut-MEK5: MEK5 binding signal on mutant MEKK2 PB1, primary screen, biochemical, multiplex bead flow cytometry, Alexa488-MEK5 | Alexa488-MEK5 binding to MEKK2 mutant | percent response, % at 10 µM | hit rate 0.35% among 290,000 | AID 1530, 2009; in the data active = percent response above about 24%, passing the limit was not always enough
ANO1 activ: TMEM16A chloride channel activators or potentiators, primary screen, cell-based, HTS | B-score at 10 µM | hit rate 0.3% among 340,000 | HEK293 TMEM16A/YFP-H148Q/I152L, iodide quench fluorescence; hits give low values | Anoctamin-1 (Mus musculus), Q8BHY3;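 active = fluorescence-ratio B-score plate-corrected deviation score at least 3 library SD below zero, with starting fluorescence score within 5 deviations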;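 also: channel opened by trigger with iodide after compound preincubation; score built on the fluorescence ratio of max minus min over baseline; more negative score means more quench and so TMEM16A activation or potentiation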
MEKK2wt PB1 HTS: modulators of MEK5 binding to wildtype MEKK2, primary screen, biochemical, multiplex bead flow cytometry, Alexa488-MEK5; Alexa488-MEK5 binding to MEKK2 WT; actives lie on both sides; binding response (% of control), % at 10 µM; hit rate 1.1% among 290,000; in the data active = binding response below about 67% or above about 130%
MEKK3 PB1 HTS: modulators of MEKK3-MEK5 PB1 binding, primary screen, biochemical, wildtype MEKK3, multiplex bead flow cytometry, Alexa488-MEK5. AID 1529, 2009. hit rate 1.4% among 290,000. bead-based flow cytometry, Alexa488-MEK5 binding to MEKK3; actives lie on both sides; 0 = blocked by unlabeled MEK5, 100 = vehicle. binding response (% of control), % at 10 µM;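 active = binding response more than 3 SD above or below the average of its plate-row segment, actives on both sides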;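 also: Alexa488 bead fluorescence after subtracting the streptavidin-only scavenger bead signal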
Target sequence (Q99759 whole entry, looked up): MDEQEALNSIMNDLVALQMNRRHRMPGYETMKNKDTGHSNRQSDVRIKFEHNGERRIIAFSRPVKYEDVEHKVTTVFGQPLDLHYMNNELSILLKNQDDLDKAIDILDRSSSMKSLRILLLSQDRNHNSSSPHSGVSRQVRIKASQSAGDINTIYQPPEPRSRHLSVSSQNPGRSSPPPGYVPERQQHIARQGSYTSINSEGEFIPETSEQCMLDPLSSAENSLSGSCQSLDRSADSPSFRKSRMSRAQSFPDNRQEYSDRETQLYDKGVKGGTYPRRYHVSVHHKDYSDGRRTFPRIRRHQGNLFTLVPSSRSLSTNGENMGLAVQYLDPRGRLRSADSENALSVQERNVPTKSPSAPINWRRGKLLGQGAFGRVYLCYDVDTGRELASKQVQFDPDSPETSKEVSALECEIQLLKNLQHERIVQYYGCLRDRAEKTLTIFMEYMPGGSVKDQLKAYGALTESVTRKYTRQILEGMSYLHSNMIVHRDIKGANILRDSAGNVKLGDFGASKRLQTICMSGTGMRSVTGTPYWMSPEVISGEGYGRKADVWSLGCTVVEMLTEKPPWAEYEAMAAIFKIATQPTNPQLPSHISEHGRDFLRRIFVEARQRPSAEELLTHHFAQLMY
MEKK2wt confirm: modulators of MEK5 binding to wildtype MEKK2, confirmation, biochemical, single concentration, multiplex bead flow cytometry | shares compounds with MEKK3 PB1 HTS | Alexa488-MEK5 binding to MEKK2 WT; actives lie on both sides | binding response (% of control), % at 10 µM | hit rate 2.4% among 5,900 | AID 1892, 2009; in the data active = binding response below about 16% or above about 210%; inactive = in between
MEKK2mut-MEK5: mutant MEKK2 PB1-MEK5 binding signal retest – biochemical, single concentration, multiplex bead flow cytometry, confirmation. shares compounds with MEKK3 PB1 HTS. hit rate 2% among 5,900. AID 1893, 2009. Alexa488-MEK5 binding to MEKK2 mutant. percent response, % at 10 µM; in the data active = percent response mostly above about 71%, no sharp cut-off; inactive = mostly below about 38%;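 also: higher means compound restores mutant binding toward wildtype level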
MEKK3 confirm: MEKK3 wild-type PB1 binding to MEK5, inhibitors, confirmation, biochemical, bead multiplex flow cytometry, single concentration, wildtype; shares compounds with MEKK3 PB1 HTS; Alexa488-MEK5 binding to MEKK3; hits give low values; hit rate 1.8% among 5,900; binding response (% of control), % at 10 µM;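 active = binding response below 72% of control, or above a set upper limit, though filed actives all read lower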;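 also: lower values mean stronger disruption of MEK5 binding to MEKK3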
A number is an active result; 0 = inactive; - = no result given; [ ] = dose if it differs, or a comment. Compounds with a hit are over-represented: about 3.4% of the library has one in this group of screens.

SMILES | NTR1 agonist | TMEM16A inh | MEKK2 mut-MEK5 | ANO1 activ | MEKK2wt PB1 HTS | MEKK3 PB1 HTS | MEKK2wt confirm | MEKK2mut-MEK5 | MEKK3 confirm
COc1cccc2cc(CC(=O)c3ccc(C)cc3C)c(=O)oc12 | 0 | 0 | 0 | 0 | 0 | 0 | - | - | -
CC(=O)Cc1nsc(NC(=O)c2cccs2)n1 | 0 | 0 | 0 | 0 | 0 | 0 | - | - | -
COc1cccc(CC2(CO)CCCN(Cc3[nH]c4ccc(C)cc4c3C)C2)c1 (stereo unspecified) | 0 | 0 | 0 | 0 | 157 | 0 | 0 | 0 | 0
Cc1ccc2c(c1)-c1[nH]c(=S)ncc1CS2 | 0 | 0 | 0 | 0 | 0 | 0 | - | - | -
CCOc1ccc2nc(C)cc(C(=O)O)c2c1 | 0 | 0 | 0 | 0 | -7.0[inhibitor] | 0.0[inhibitor] | 0 | 0 | 0
Cc1nc(CCN2C(=O)c3ccccc3C2=O)n[nH]1 | 0 | 0 | 0 | 0 | 0 | 0 | - | - | -
COc1ccc(Nc2ccc(C(N)=O)cc2[N+](=O)[O-])cc1 | 0 | 0 | 0 | 0 | 0 | 57[inhibitor] | 0 | 0 | 0
Cc1ccccc1OCC(O)CN1CCN(CCN2C(=O)c3cccc4cccc(c34)C2=O)CC1 (stereo unspecified) | 0 | 0 | 0 | 0 | 0 | 137 | 0 | 0 | 0
CCN1c2ccccc2-c2nc3ccccc3n2C1c1cccs1 (stereo unspecified) | 0 | 0 | 0 | 0 | 0.0[inhibitor] | 0.0[inhibitor] | 0 | 0 | 0
CN(C)S(=O)(=O)N(CCN1CCOCC1)Cc1ccccc1F | 0 | 0 | 24 | 0 | 0 | 0 | 0 | 0 | 0
CCN(CC)C(=O)CC(c1cc(OC)c(OC)c(OC)c1)c1c(OC)cc(OC)c2c(-c3ccccc3)cc(=O)oc12 (stereo unspecified) | 0 | 0 | 0 | 0 | 160 | 133 | 0 | 0 | 0
CCOC(=O)c1c(C)n(-c2ccc(C)cc2)c2ccc(OCC(O)CN3CCN(C)CC3)cc12 (stereo unspecified) | - | - | 104 | 0 | 289 | 0 | 214 | 71 | 0
Cc1ccc(C(C(=O)NC2CCCC2)N(C(=O)CNC(=O)c2cccs2)c2cccnc2)o1 (stereo unspecified) | 0 | 0 | 0 | 0 | 0 | 71[inhibitor] | 0 | 0 | 0
CCOc1cc2c3c(c1)C(C)=CC(C)(C)N3C(=O)C2=O | 0 | 0 | 0 | 0 | 0 | 0 | - | - | -
CN1CCN(c2nc(-c3ccccc3)nc(-c3ccccc3)c2C#N)CC1 | 0 | 0 | 0 | 0 | 146 | 0 | 0 | 0 | 0
CC[C@@H]1CC=C[C@H]2[C@H]1C(=O)N(Cc1ccccc1)[C@H]2c1ccc2ccccc2c1 | 0 | - | 0 | - | 0 | 79.0[inhibitor] | 0 | 0 | 0
Cc1nc(SCc2nc3c(F)cccc3[nH]2)c2oc3ccccc3c2n1 | 0 | - | - | 0 | - | - | - | - | -
